Experimental data reported in PubChem BioAssay AID720519 (National Center for Advancing Translational Sciences (NCATS), 2013).
Inconclusive results are not listed. The source made the active and inactive calls. Calls follow the shape of the dose curve; as a rule, active = well fitted activation curve with a large enough effect; inconclusive = small, poorly fitted or top-dose-only effect; inactive = flat fitted curve, though single readings scatter.

experiment: qHTS for Inhibitors of Cell Surface uPA Generation: Confirmatory Assay for Cherry-picked Compounds; details: cell surface uPA activity generation, qHTS confirmation; series mostly up to 115 µM
Procedure, shortened: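 RAW 264.7 cells at 4000/well, incubated overnight, then treated with compounds. After 24 h at 37 C, viability was read by ATPlite luminescence. An increase in signal indicates blocked uPA-dependent LF entry.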

Potency, inactive:
O=C(Cn1cnc2c(OCc3ccccc3)ncnc21)NCCCN1CCCC1=O
CC(C)C(=O)Nc1nnc(SCc2cccc(F)c2)s1
CCCOc1ccc(S(=O)(=O)NNC(=O)c2cc3ccccc3o2)cc1
O=C(COC(=O)/C=C/c1cccc(F)c1)Nc1ccccc1
CC1(C(=O)OCC(=O)Nc2ccc(Cl)cn2)CC1(Cl)Cl (centres undefined)
COc1ccc(N2CCN(S(=O)(=O)c3ccc4c(c3)NC(=O)CS4)CC2)cc1
CCCCCCCCCOC(=O)C1N2C(=O)[C@@H](NC(=O)COc3ccccc3)[C@H]2SC1(C)C (some centres undefined)
COc1ccc(S(=O)(=O)N2CCOCC2)cc1NC(=O)CN1C(=O)NC2(CCCC2)C1=O
Cc1ccc(NC(=O)CCCn2c(=S)[nH]c3ccsc3c2=O)cc1C
CN1CCN(C2=Nc3ccccc3Oc3ccc(Cl)cc32)CC1
Cc1ccc2cc(C=O)c(Cl)nc2c1
COc1ccc(C(=O)NCC(=O)N/N=C/c2c(C)[nH]c3ccccc23)cc1
CC(=O)c1cccc(NC(=O)N2C3CCC2CC(O)(c2cccnc2)C3)c1 (centres undefined)
COc1ccc(-n2ncc3c(=O)n(CC(=O)NC(C)C)cnc32)cc1
c1csc(CN2CCOCC2)c1
COc1ccc(CN2CCNC(=O)C2CC(=O)NCC2CCOCC2)cc1C (centres undefined)
O=C(c1ccco1)N1CCN(c2ncccn2)CC1
Cc1cccc(N2CCN(Cc3ccc(Br)o3)CC2)c1C
O=C1CC(/C=C/c2ccc(Cl)cc2)=Nc2ccccc2N1
Cc1cccc(C(=O)NC2CCN(CC(=O)N3CCOCC3)CC2)c1
O=C(C1=C[C@H](c2ccccc2)C[C@H](OCCCCO)O1)N1CCN(Cc2ccc3c(c2)OCO3)CC1
O=C1N[C@@H](Cc2c[nH]c3ccccc23)C(=O)N[C@H]1Cc1ccccc1
CCSC1=NCCN1S(=O)(=O)c1ccc(Cl)cc1
CCOc1cc(S(=O)(=O)NC2CC(C)(C)NC(C)(C)C2)ccc1Cl
COc1cc(CNCc2ccc3c(c2)OCO3)c([N+](=O)[O-])cc1OC
CCOc1ccc(C(=O)NCC(=O)N2CCN(C/C=C/c3ccccc3)CC2)cc1OCC
COc1ccccc1N=Nc1c(C)[nH]n(-c2ccccc2)c1=O
O=C(CNS(=O)(=O)c1ccc(F)cc1)Nc1ccccc1
COc1ccc(CCNC(=O)Cn2cccc2C(=O)c2ccccc2)c(OC)c1
O=[N+]([O-])c1ccc(-c2cn3c(n2)SCC3)cc1
Cc1oc(-c2ccccc2F)nc1CS(=O)CC(=O)NCc1ccc(F)cc1 (centres undefined)
CCN(CC)c1ccc(C=NCCc2ccc(S(N)(=O)=O)cc2)cc1
COc1cc2c(cc1OC)CN(C(=O)c1ccc(-c3ccccc3)cc1)CC2
C=CCn1c(=O)c(C(=O)NCCc2ccc(Cl)cc2)c(O)c2cc(OC)c(OC)cc21
COc1cc(N/C(N)=N/c2nc(C)cc(C)n2)cc(OC)c1
COc1ccccc1CNC(=O)CCn1c(=O)oc2ccccc21
C=CCn1c(SCCN2C(=O)c3ccccc3C2=O)nc2scc(-c3ccc(F)cc3)c2c1=O
Cc1ccc(N2C(=O)CC(N3CCN/C3=C3\CC/C(=C\c4ccccc4)C3=O)C2=O)cc1 (centres undefined)
COc1cc2cc(CN(CCN3CCOCC3)C(=O)Nc3ccc(F)cc3)c(=O)[nH]c2cc1OC
